# Compound activity deposited in PubChem BioAssay by several laboratories.
# Sampled rows, rich in hits. Any-hit rate of the full collection: about 3.1%.
# SUMO Mot1 rescue: blocks SUMOylation pathway, rescuing yeast Mot1-301 growth; S. cerevisiae Mot1-301 growth rescue, ATP luminescence, 38.5C; percent above DMSO median, 100 means doubled; growth rescue, % at 18.8 µM; 320,000 compounds, 1% hits;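 active means every valid replicate shows activation above 250% relative to neutral control wells; inactive means the rest, any valid replicate at or below 250%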;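 further: OY570 slx delta 5 strain wells were the positive control but not used for scaling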
# NadD block: inhibitors of Staphylococcus aureus NadD; purified NadD enzyme, colorimetric absorbance read-out; inhibition, % at 20 µM; 360,000 compounds, 0.78% hits; AID 602399; in the data active means inhibition above about 26%
# Calb FLC: C. albicans growth modulation with fluconazole | C. albicans CaCi-2 (fluconazole-resistant clinical isolate) + fluconazole, Alamar Blue growth, 48 h | growth inhibition, % (concentration not given with the values) | 300,000 compounds, 0.57% hits | AID 1979;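 active means growth inhibition above about 58% in most replicates, limit read from the data, passing the limit was not always enough; inconclusive means exactly half the replicates above a set limit; inactive means most replicates below a set limit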;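 further: all wells also contain fluconazole at 8 µg/ml as a sub-toxic cotreatment; 0% = median of DMSO wells and 100% = median of geldanamycin control wells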
# ATG4B inh: ATG4B (human) cysteine protease inhibition. Q9Y4P1. ATG4B cleavage of LC3-PLA2, NBD-HPC fluorescence, 1 h. inhibition, % at 8.33 µM. 340,000 compounds, 0.51% hits. AID 504462; in the data active means inhibition above about 40%
# FAS-TE inh: FAS thioesterase (human) inhibition. 360,000 compounds, 0.67% hits. inhibition, % at 15 µM. P49327. recombinant FAS-TE, OMFH fluorogenic substrate, fluorescence endpoint;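 active means compounds whose normalised, plate-corrected inhibition of enzyme fluorescence in the single-dose primary screen is 50% or more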;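 further: 0% = DMSO with enzyme and 100% = substrate without enzyme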
# FAS-TE conf: confirmation of human fatty acid synthase thioesterase inhibitors | shares compounds with FAS-TE inh | 2,300 compounds, 45% hits | AID 624325 | recombinant FAS-TE, OMFH fluorogenic substrate, fluorescence | inhibition, % at 15 µM;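 active means compounds inhibiting the enzyme by at least 50% at 15 µM in any one of the replicates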;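 further: 0% = enzyme with DMSO only and 100% = wells lacking enzyme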
# The depositor's hits bear a star; u = inconclusive; x = no result shown.
SMILES,SUMO Mot1 rescue,NadD block,Calb FLC,ATG4B inh,FAS-TE inh,FAS-TE conf
Cc1ccc(NC(=O)COc2coc(CN3CCN(c4ccccc4)CC3)cc2=O)cc1,3,-2,5,-7,-2,x
CCOC1=C2[C@H](c3ccc(CC)cc3)N(S(=O)(=O)c3ccc(C)cc3)C[C@H]2C(C#N)(C#N)C(C#N)(C#N)C1,x,11,x,x,80*,11
COc1cc(/C=N/NC(=O)c2cc(-c3cccn3C)n[nH]2)cc(OC)c1OC,x,13,-16,-12,-9,x
O=C1Nc2ccc(F)cc2C12Nc1ccccc1-c1nnc(SCc3ccccc3F)nc1O2 (stereo not given),-2,12,-6,11,12,x
Cc1oncc1-c1cn2ccccc2n1,-7,7,3,-9,-7,x
CN(C)S(=O)(=O)c1ccc(N2C(=O)CC2(/C=C/c2ccccc2)C(=O)NC2CCCC2)cc1 (stereo not given),25,8,-29,-11,60*,29
COc1ccc(NC(=O)Nc2cccc3c2O[C@H](CN(C)C(=O)Nc2ccccc2)[C@@H](C)CN([C@H](C)CO)C3=O)cc1,-17,2,x,-17,48,x
Cc1cc(C)c(NC(=O)CNC(=O)COC(=O)CN2C(=O)NC3(CCCC3)C2=O)c(C)c1,-33,-5,14,8,-6,x
COc1ccc(/C=N/NC(=O)CCN2CCN(c3ccccc3)CC2)c(OC)c1OC,5,-1,-10,-8,-8,x
COC(=O)[C@@H](c1ccccc1)N(C)S(=O)(=O)c1cccc(S(=O)(=O)N(C)[C@@H](C(=O)OC)c2ccccc2)c1,-8,-20,-10,4,53*,32
O=C(CCSc1ccccc1Cl)Nc1cccc([N+](=O)[O-])c1,-4,-5,-15,17,52*,18
CCOC1=C2CN(S(=O)(=O)c3ccc(C)cc3)[C@@H](c3ccc(CC)cc3)C[C@H]2[C@H]2C(=O)N(c3ccccc3)C(=O)[C@H]2C1,x,12,x,x,72*,31
COc1ccc(C2=CSC3=NCCN23)cc1,-11,-6,-29,7,-130,x
CCN1C(=O)[C@@H]2[C@@H](c3ccc(-c4ccc5c(c4)OCO5)c(OC)c3)N3CCCC[C@@]3(C(=O)OC)[C@@H]2C1=O,15,10,-7,-18,53*,17
COc1ccc(CCC(=O)NCCNC(=O)CCc2ccc(OC)cc2)cc1,-6,1,3,-1,-2,x
Cc1cc(Br)ccc1NC(=O)C(C)c1ccc([N+](=O)[O-])cc1 (stereo not given),60,-9,-19,-4,56*,51*
Cn1cc(C(=O)NCC2COc3ccccc3O2)c(=O)c2cc(S(=O)(=O)N3CCCCC3)ccc21 (stereo not given),199,11,6,-26,53*,10
Cc1ccc(Cn2c([N+](=O)[O-])cnc2C)cc1,19,0,-5,-9,-8,x
CCOc1ccc(S(=O)(=O)c2c(C(=O)c3ccc(C)cc3)cnc3cc4c(cc23)OCCO4)cc1,-16,17,3,-5,41,x
COc1ccc([N+](=O)[O-])cc1NC(=O)C(C)OC(=O)c1ccccc1C(=O)c1ccc(Cl)cc1 (stereo not given),0,7,-7,-11,58*,31
O=C(CN1C(=O)c2cccnc2Oc2ccc(Cl)cc21)NCCCc1ccccc1,-6,0,1,-1,55*,36
Cc1nc2ccc([N+](=O)[O-])cc2c(=O)n1Cc1ccc([N+](=O)[O-])cc1,72,5,-3,0,59*,63*
CC(=O)O[C@H]1C(=O)[C@@]2(C)C([C@H](OC(=O)c3ccccc3)[C@]3(O)C[C@H](OC(=O)[C@H](O)[C@@H](NC(=O)c4ccccc4)c4ccccc4)C(C)=C1C3(C)C)[C@]1(OC(C)=O)CO[C@@H]1C[C@H]2O (stereo not given in full),-16,-2,3,-14,52*,19
O=C(Nc1ccc(Cl)cc1Cl)c1ccc2ncsc2c1,14,-6,-13,-4,3,x
O=C(N/N=C/c1coc2ccc(Cl)cc2c1=O)c1cc(O)cc(O)c1,-41,11,30,39,67*,41
SMILES,SUMO Mot1 rescue,NadD block,Calb FLC,ATG4B inh,FAS-TE inh,FAS-TE conf
CCN(c1ccccc1)S(=O)(=O)c1cccc(C(=O)OCc2nc3sc(C)c(C)c3c(=O)[nH]2)c1,5,16,-24,2,52*,-1
O=C(NC(=S)N1CCN(C(c2ccccc2)c2ccccc2)CC1)c1ccc(S(=O)(=O)N2CCOCC2)cc1,5,26,54,-5,56*,24
O=S(=O)(c1ccccc1)n1ccc(-c2cnc(-c3ccccc3)s2)n1,-9,-8,-6,4,63*,58*
O=S(=O)(/N=C(\Sc1ccccc1)c1ccccc1)c1ccc(Cl)cc1,-15,0,-18,6,66*,41
CC(=O)N1CCc2cc(S(=O)(=O)NCCCN3CCCCC3)ccc21,2,-2,0,-3,-4,x
COc1ccc(NS(=O)(=O)c2ccc(C)c(C(=O)NCCCN3CCCC3=O)c2)cc1,-11,-7,x,-7,-6,x
O=c1nc2ccc(Cl)cn2c2ccc(S(=O)(=O)N3CCCCC3)cc12,-22,4,u,-4,5,x
COc1ccc(CCNCc2ccc(OCC(=O)N3CCCCC3)c(OC)c2)cc1OC,-4,-4,-4,-6,-4,x
S=C(NCCc1ccccn1)Nc1cccc(Cl)c1,-3,2,-1,4,-11,x
O=C1OCCN1c1c(-c2ccccc2)c(-c2cccs2)nc2c(-c3ccccc3)cccc12,3,27,-22,-6,52*,28
Cc1ccc(S(=O)(=O)N(C(=O)c2ccco2)c2cc3sc(=O)oc3c3ccccc23)cc1,-7,28,14,-8,53*,32
COC(=O)C1=C(C(=O)OC)[C@]2([C@@H]3CC=CCN[C@@H](Cc4ccccc4)C(=O)N3Cc3ccccc3)C=C[C@H]1O2,x,7,x,-3,41,x
Cc1c(C(C)NC(=O)c2cc(COc3cccc4cnccc34)on2)cnn1C (stereo not given),-4,-4,4,-4,0,x
O=C1[C@H]2[C@@H](c3ccc(C(F)(F)F)cc3)N[C@]3(CCCN(Cc4ccc(C(F)(F)F)cc4)C3=O)[C@H]2C(=O)N1Cc1ccccc1,x,17,x,x,55*,16
CCC1(c2ccccc2)NC(=O)N(CC(=O)NNC(=O)c2ccc(F)cc2)C1=O (stereo not given),x,8,x,-6,-5,x
COc1ccc(/C=C(\NC(=O)c2ccc([N+](=O)[O-])cc2)C(=O)NCCN2CCOCC2)cc1,4,-4,-5,-3,64*,73*
COc1cc(-c2cc(C(=O)Nc3c(Cl)cc(Cl)cc3Cl)c3ccccc3n2)cc(OC)c1OC,-22,4,1,-4,56*,19
CN(C)S(=O)(=O)c1ccc(C(=O)Nc2nnc(-c3ccco3)o2)cc1,5,7,28,-7,-7,x
Cc1nc2ccc([N+](=O)[O-])cc2c(=O)n1Cc1ccc(Br)cc1,-7,2,-2,-2,93*,63*
O=C(NC(=S)Nc1ccc2[nH]c(=O)[nH]c2c1)c1ccccc1[N+](=O)[O-],-2,-1,-2,0,-2,x
CCOC(=O)c1ccccc1NC(=O)COC(=O)c1cc([N+](=O)[O-])ccc1N1CCOCC1,-3,-5,6,-1,53*,19
CCOC1=C2[C@H](c3ccccc3)N(S(=O)(=O)c3ccc(C)cc3)C(C(C)(C)C)[C@H]2n2c(=O)n(-c3ccccc3)c(=O)n2C1 (stereo not given in full),x,15,x,x,89*,28
CCn1c(=O)c([N+](=O)[O-])c(N2CCN(Cc3ccc4c(c3)OCO4)CC2)c2ccccc21,-10,-1,-12,-1,88*,81*
